PubChem BioAssay AID504834 (National Center for Advancing Translational Sciences (NCATS), 2011)
Screen size: about 320,000 compounds; about 22,000 (6.9%) were called active. A call without a number means that no potency is given here. About 27% were inconclusive and are not listed. Calls come from the whole dose curve; as a rule, active = well fitted inhibition curve with a large enough effect; inconclusive = small, poorly fitted or top-dose-only effect, or another doubt; inactive = no such curve, though single readings can be large or run the other way. The full list was thinned out, with actives kept by preference.

Assay: Primary qHTS for delayed death inhibitors of the malarial parasite plastid, 96 hour incubation
Settings: P. falciparum luciferase reporter growth; series mostly up to 28.7 µM
Outline: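 Compounds incubated with erythrocytes infected by luciferase-expressing P. falciparum (2% hematocrit, 0.05% parasitemia final) for 96 hours, 37 C in 5% CO2. Growth inhibition scored as decreased luciferase luminescence.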
Potency is the fitted concentration of half-maximal effect.

Compound | Potency
COc1cccc(/C=C2/SC(=S)N(CC(=O)NC3C=CS(=O)(=O)C3)C2=O)c1 (centres undefined) | inactive
CC(C)c1ccc(NC(=O)COC(=O)c2ccc(CN3CCCC3=O)cc2)cc1 | inactive
CCc1cc(-c2nnc(SCC(=O)NC3CC3)n2C)cs1 | inactive
CN1CCN(NC(=O)Nc2ccc(Br)cc2)CC1 | inactive
COc1ccccc1C(=O)Nc1ccc(OCC(=O)N2CCCCC2)cc1 | inactive
COC(=O)c1cc(S(=O)(=O)N2CCC(C(N)=O)CC2)oc1C | inactive
c1nnc2c3c4c(sc3ncn12)CCC4 | inactive
COc1ccccc1C(=O)Nc1ccnn1C1CCN(C(=O)C(C)(C)C)CC1 | inactive
Cc1cc(C(=O)NCCc2ccc(Cl)cc2)c(C)o1 | inactive
O=C(COC(=O)c1ccc[nH]c1=O)Nc1ccc2c(c1)OC(F)(F)O2 | inactive
O=S(=O)(Nc1ccc2nc(N3CCOCC3)sc2c1)c1ccccc1 | inactive
O=C(NCC#CCSc1nnc(-c2cccc3ccccc23)o1)c1cccs1 | inactive
O=C1NCC(=O)N(Cc2ccccc2)/C1=C/c1ccccc1 | inactive
O=C(/C=C/c1ccc(Cl)c([N+](=O)[O-])c1)c1cccnc1 | inactive
COc1ccc(N2CCN(CCNC(=O)CCN3C(=O)COc4ccccc43)CC2)cc1 | inactive
Cc1nnc(SCCCn2c(N3CCCCC3)nc3c2c(=O)[nH]c(=O)n3C)s1 | 2.08 µM (active)
CCCC(C(=O)NCc1ccco1)N(C(=O)CNS(=O)(=O)c1ccccc1)C1CCCC1 (centres undefined) | 10.4 µM (active)
CCn1c(=N)n(CC(=O)c2cccc(OC)c2)c2ccccc21 | inactive
COc1ccc(-n2nnnc2SCC(=O)Nc2ccccc2)cc1 | inactive
C#CCOCCOCCOCCNc1nc(N2CCN(C(=O)[C@H](CCC(=O)O)n3cc(C(N)CO)nn3)CC2)nc(N2CCN(C(=O)[C@H](CCCCN)n3cc(C(N)[C@H](C)CC)nn3)CC2)n1 (some centres undefined) | inactive
Cc1ccc(C)c(NC(=O)CN(C)C(=O)c2ccc3ncsc3c2)c1 | inactive
Cc1ccc(NNC(=O)c2c(F)cccc2Cl)cc1Cl | inactive
CCOC(=O)c1cc(C(C)C)sc1NC(=O)COC(=O)c1nccnc1N | inactive
CCOC(=O)CNC(=O)CN1C(=O)CCSc2ccccc21 | 11.7 µM (active)
CCC1CCCCN1C(=S)Nc1ccc(S(=O)(=O)Nc2ncccn2)cc1 (centres undefined) | 10.4 µM (active)
COc1cccc(C(=O)Nc2nnc(S(=O)(=O)N(C)c3ccccc3)s2)c1 | inactive

Compound | Potency
CCOC(=O)c1c(C)[nH]c(C(=O)OCC(=O)N2CCCC2=O)c1C | inactive
CC(NC(=O)c1cc2cc(Cl)ccc2oc1=N)c1ccccc1 (centres undefined) | inactive
COc1ccc(Cn2nnc3c(=O)[nH]c(C4CCN(C(=O)c5ccccc5Cl)CC4)nc32)cc1 | inactive
O=C(NCCCN1CCOCC1)c1ccccc1NS(=O)(=O)c1ccc(F)cc1 | inactive
CCOC(=O)c1cn(Cc2cccc(C)c2)nn1 | inactive
O=C(N[C@@H](Cc1c[nH]c2ccccc12)C(=O)O)OCC1c2ccccc2-c2ccccc21 | inactive
O=C(CSC1=Nc2ccccc2C2=NC(CC(=O)NCc3ccco3)C(=O)N12)NCc1ccco1 (centres undefined) | 1.85 µM (active)
COc1ccc(/C=C2\N=C3CCCN3C2=O)cc1 | inactive
CCOc1ccc(N(CC(=O)NCc2ccc(OC)cc2)S(=O)(=O)c2c(C)noc2C)cc1 | 9.28 µM (active)
O=C(O)CC1(CC(=O)Nc2cccc(C(F)(F)F)c2)CCCC1 | inactive
CN(C)c1nc(NN)nc(Nc2ccc(F)cc2)n1 | inactive
CCOc1ccccc1Nc1ccc(C(=O)O)cc1[N+](=O)[O-] | inactive
O=C(Nc1ccccc1F)c1ccc(S(=O)(=O)N2CCCCCC2)cc1 | inactive
Cc1ccc2[nH]c(=O)c(CN(CCCN(C)C)C(=O)Nc3cccc(Cl)c3)cc2c1 | 2.94 µM (active)
CCOC(=O)C1CCCN(C(=O)/C=C/c2ccc(OC)cc2)C1 (centres undefined) | inactive
O=C(CNC(=O)C12CC3CC(CC(C3)C1)C2)OCC(=O)N1CCCCC1 | inactive
COc1ccc2[nH]c3ccc(OC)cc3c2c1 | inactive
C[C@@H](NC(=O)c1nc[nH]c1C(=O)N1CCN(C(=O)OC(C)(C)C)CC1)c1ccccc1 | inactive
CCOc1ccc(CN2CCN(Cc3ccc4cc(F)ccc4n3)CC2CCO)cc1 (centres undefined) | 13.1 µM (active)
CSc1ccc(CNCCN2CCOCC2)cc1 | inactive
O=C(c1cccnc1NCc1ccccc1)N1CCOCC1 | inactive
CN(CCO)c1ccc(/C=N/Nc2nncc3ccccc23)cc1 | inactive
CCN1C(=O)c2cccc3c(S(=O)(=O)Nc4ccccc4O)ccc1c23 | inactive
CCn1c(SCC(=O)Nc2sc(C)c(C)c2C#N)nnc1C1CC1 | inactive
Cc1ccc(S(=O)(=O)c2nc(NCCCn3ccnc3)sc2Cl)cc1 | 6.57 µM (active)
COCCN1C=C2C(=O)C(C)(OC(=O)C3CCCC3)C(=O)C=C2C=C1c1ccsc1 (centres undefined) | inactive

Compound | Potency
Cc1c(C=O)c2ccccc2n1CCOc1ccccc1 | inactive
COc1ccc([N+](=O)[O-])cc1NCC(=O)c1ccc(C)cc1 | inactive
CCCCn1c(N)c(N(CC(C)C)C(=O)CSc2ccc([N+](=O)[O-])cc2)c(=O)[nH]c1=O | inactive
O=C(NCc1ccccc1Cl)C1CCN(S(=O)(=O)c2cccc3nonc23)CC1 | inactive
Cc1ccccc1OCC(=O)Nc1nc(C)c(C(=O)N(C)C)s1 | inactive
Cc1ccc(Cn2ccc(NC(=O)c3cc(C(C)C)on3)n2)cc1 | inactive
COc1ccc(CCNC(=O)C(=O)NCC2OCCN2S(=O)(=O)c2ccc(F)cc2)cc1OC (centres undefined) | inactive
O=C(NCCN1CCOC1=O)C1CCC(=O)N(CCc2ccc(Cl)cc2)C1 (centres undefined) | inactive
C[C@@H](NC(=O)OC(C)(C)C)c1nnc(S(=O)(=O)Cc2ccccc2)o1 | inactive
Cc1cccc(Cn2cnc3c(N)c(C)c(C)cc32)c1 | 10.4 µM (active)
Nc1nc(SCC(=O)Nc2cc(C(F)(F)F)ccc2Cl)[nH]c(=O)c1NC(=O)c1ccco1 | inactive
Cn1c(=O)[nH]c(=O)c2c1nc(CN1CCN(c3ccccc3F)CC1)n2CCc1ccccc1 | inactive
Nc1nnc2c(C(F)(F)F)nc3ccccc3n12 | inactive
CNS(=O)(=O)c1cccc(C(=O)NCC2CCCCC2)c1 | inactive
COc1ccc(C(CNC(=O)c2cccc(S(=O)(=O)Nc3ccccc3Cl)c2)N2CCOCC2)cc1 (centres undefined) | inactive
S=C(NCc1ccc(Cl)cc1)NC12CC3CC(CC(C3)C1)C2 | 11.7 µM (active)
Cc1ccc(CSCC2Nc3ccc(C(=O)N4CCN(c5ccc(F)cc5)CC4)cc3NC2=O)cc1 (centres undefined) | inactive
CCCCN(C(=O)C(CCSC)N1C(=O)c2ccccc2C1=O)c1c(N)n(CCC)c(=O)[nH]c1=O (centres undefined) | inactive
CC(C)(C)NC(=O)NCc1ccco1 | inactive
Cc1ccc(Cn2c(C)c3cnn(CC(=O)NCc4ccccn4)c(=O)c3c2C)cc1 | inactive
COc1cccc(CNS(=O)(=O)c2ccc3c(c2)N(C(C)=O)CCS3)c1 | inactive
COc1cccc(NC(=O)C2CCCN(c3ncnc4c3nc3n4CCCCC3)C2)c1 (centres undefined) | 8.28 µM (active)
CC(C)OCC(O)CN1CCN(C(c2ccccc2)c2ccccc2)CC1 (centres undefined) | inactive
COc1ccccc1NC1=NC(c2ccc(Cl)cc2)N=C(N)N1 (centres undefined) | 0.928 µM (active)
O=C(CCS(=O)(=O)Cc1ccccc1)Nc1ccc2c(c1)OCCO2 | 2.94 µM (active)
COc1cc(C(=S)N2CCOCC2)ccc1O | inactive

Compound | Potency
COc1ccccc1CNC(=O)CSc1nc(=O)n(Cc2ccncc2)c2c1CCC2 | 14.7 µM (active)
COc1cc(CN2CCC(C(N)=O)CC2)ccc1OCc1ccccc1 | inactive
COc1ccc(NC(=S)N2CCC(NC(=O)c3cccc(F)c3)CC2)cc1 | inactive
Cc1nc(C(=O)N2CCCC(C(=O)c3ccc(Cl)cc3)C2)cs1 (centres undefined) | inactive
Cc1ccc(S(=O)(=O)N[C@@H](Cc2ccccc2)C(=O)N2CCC(C(=O)N[C@H](C(=O)O)C(C)O)CC2)cc1 (some centres undefined) | inactive
CCOc1ccc(NC(=O)CCC(=O)NNC(=O)NC2CCCCC2)cc1 | inactive
CCN1c2nc3c(C)cccn3c(=O)c2CC2(C(=O)N(C)C(=O)N(C)C2=O)C1C (centres undefined) | 3.29 µM (active)
CCOc1ccc(OCc2ccc(C(=O)N(C)c3ccccc3)o2)cc1 | inactive
CC(C)Cc1nc(Cl)c(C#N)c2c1CCC2 | inactive
Cn1c(=O)c2ccccc2n(CC(=O)Nc2ccc3c(c2)OCCO3)c1=O | inactive
COc1ccc(N(CC(=O)Nc2ccc(C)cc2C)S(=O)(=O)c2ccccc2[N+](=O)[O-])c(OC)c1 | inactive
Cc1c(S(=O)(=O)N2CC(C)CC(C)C2)c(=O)n(C)c(=O)n1C (centres undefined) | inactive
C=CCn1c(Oc2ccc(C(=O)OC)cc2)nc2c1c(=O)n(C)c(=O)n2C | 5.86 µM (active)
O=C(Nc1ccc2c(c1)OCCO2)C1CCCN(c2ncccn2)C1 (centres undefined) | inactive
COc1cc2c(cc1OC)C(C(=O)NCc1ccco1)C1c3ccccc3CCN1C2=O (centres undefined) | 3.29 µM (active)
COc1ccc(N(CC(=O)Nc2cc(OC)cc(OC)c2)S(=O)(=O)c2c(C)n[nH]c2C)cc1 | inactive
CC1CCCCC1NC(=O)c1cc(=O)[nH]c2ccccc12 (centres undefined) | inactive
Cc1ccccc1-n1nc(C)c2cc(C(=O)NC3CC3)sc21 | 5.22 µM (active)
O=C(NCCCn1ccnc1)C1CCCN(S(=O)(=O)c2cc(Cl)ccc2Cl)C1 (centres undefined) | inactive
Cc1cccc(NC(=O)/C=C/c2ccc3c(c2)OCO3)n1 | 9.28 µM (active)
COCCNC(=O)c1ccc(Cn2c(SCC(=O)NCC3CCCO3)nc3ccc(Br)cc3c2=O)cc1 (centres undefined) | inactive
CCn1c(CC(=O)Nc2ccccc2)nnc1SCC(=O)N1CCOCC1 | inactive
COc1ccc(C2CC(c3ccc(Cl)cc3Cl)Nc3nc(N)nn32)cc1OC (centres undefined) | inactive
Fc1cccc(Cl)c1COc1ccc(-c2nnco2)cc1 | inactive
Cn1ccsc1=NC(=O)c1cc(S(=O)(=O)N2CCOCC2)ccc1Cl | inactive
CC(=O)Oc1ccc2c(=O)oc(-c3ccc([N+](=O)[O-])cc3)nc2c1 | 2.33 µM (active)
